# Laboratory results taken from publication PMC11062922 (Nature Chemical Biology, 2023).
# Like-named read-outs stand apart in the source and are kept apart here.
# Tests used:
# Design in all cases: species or system human, MV4-11 + K-562 + COLO205 + SK-N-BE2 + OVCAR-8
# ACVR1B = settings: read-out: apparent Kd, n = 1
# ACVR2B = settings: read-out: apparent Kd, n = 1
# CSNK1A1 = settings: read-out: apparent Kd; compound concentrations:100 nM and 1000 nM (sheet 'Samples'); n = 1
# CSNK1D = settings: read-out: apparent Kd, n = 1
# CSNK1E = settings: read-out: apparent Kd; compound concentrations:100 nM and 1000 nM (sheet 'Samples'); n = 1
# TAOK1 = settings: read-out: apparent Kd; compound concentrations:100 nM and 1000 nM (sheet 'Samples'); n = 1
# NQO1 = settings: read-out: apparent Kd; compound concentrations: 100 nM and 1000 nM (sheet 'Samples'), CATDS: 9.3669265888158104E-2; n = 1
# PRKD2 = settings: read-out: apparent Kd, n = 1
# PRKD3 = settings: read-out: apparent Kd, n = 1
# RIPK2 = settings: read-out: apparent Kd, compound concentrations: 100 nM and 1000 nM (sheet 'Samples'), n = 1
# TGFBR1 = settings: read-out: apparent Kd, n = 1
# TGFBR2 = settings: read-out: apparent Kd; compound concentrations: 100 nM and 1000 nM (sheet 'Samples'), CATDS: 0.106428788110752; n = 1
# ILK = settings: read-out: apparent Kd; compound concentrations:100 nM and 1000 nM (sheet 'Samples'); n = 1
# MAP2K1 = settings: read-out: apparent Kd; compound concentrations:100 nM and 1000 nM (sheet 'Samples'); n = 1
# MAP2K2 = settings: read-out: apparent Kd; compound concentrations:100 nM and 1000 nM (sheet 'Samples'); n = 1
# PIK3CA = settings: read-out: apparent Kd, n = 1
# PIK3CD = settings: read-out: apparent Kd; compound concentrations:100 nM and 1000 nM (sheet 'Samples'); n = 1
# PSMC3 = settings: read-out: apparent Kd; compound concentrations:100 nM and 1000 nM (sheet 'Samples'); n = 1
# ADCK3 = settings: read-out: apparent Kd; compound concentrations: 100 nM and 1000 nM (sheet 'Samples'), CATDS: 0.14880786658068901; n = 1
# AKT2 = settings: read-out: apparent Kd; compound concentrations: 100 nM and 1000 nM (sheet 'Samples'), CATDS: 0.130692249594417; n = 1
# PIM2 = settings: read-out: apparent Kd; compound concentrations: 100 nM and 1000 nM (sheet 'Samples'), CATDS: 0.15422664553474699; n = 1
# PRKAG2 = settings: read-out: apparent Kd; compound concentrations: 100 nM and 1000 nM (sheet 'Samples'), CATDS: 0.141920033586769; n = 1
# ACVR1 = settings: read-out: apparent Kd; compound concentrations: 100 nM and 1000 nM (sheet 'Samples'), CATDS: 0.77187058261615105; n = 1
# ADRBK1 = settings: read-out: apparent Kd; compound concentrations: 100 nM and 1000 nM (sheet 'Samples'), CATDS: 7.2370560484510002E-2; n = 1
# BMPR1A = settings: read-out: apparent Kd; compound concentrations: 100 nM and 1000 nM (sheet 'Samples'), CATDS: 0.17247820312197201; n = 1
# BMPR1B = settings: read-out: apparent Kd; compound concentrations: 100 nM and 1000 nM (sheet 'Samples'), CATDS: 0.14495542747652801; n = 1
# ZAK = settings: read-out: apparent Kd; compound concentrations: 100 nM and 1000 nM (sheet 'Samples'), CATDS: 6.5320579429353404E-2; n = 1
# [1] = compound concentrations:100 nM and 1000 nM (sheet 'Samples')
smiles,measurement,setting,value
Nc1nc(-c2ccccn2)c(-c2ccnc3ccccc23)s1 [GW548057X],potency estimated from few doses,ACVR1B; [1],0.0762 µM
same,potency estimated from few doses,ACVR2B; [1],1.79 µM
same,potency estimated from few doses,CSNK1A1,0.893 µM
same,potency estimated from few doses,CSNK1D; [1],1.8 µM
same,potency estimated from few doses,CSNK1E,2.1 µM
same,potency estimated from few doses,TAOK1,1.7 µM
Nc1nc(-c2ccccn2)c(-c2ccc3ncccc3n2)s1 [GW693481X],potency estimated from few doses,"ACVR1B; compound concentrations: 100 nM and 1000 nM (sheet 'Samples'), CATDS: 0.44423819438106199",0.0189 µM
same,potency estimated from few doses,"CSNK1D; compound concentrations: 100 nM and 1000 nM (sheet 'Samples'), CATDS: 0.10134290714946401",1.41 µM
same,potency estimated from few doses,NQO1,1.85 µM
same,potency estimated from few doses,"PRKD2; compound concentrations: 100 nM and 1000 nM (sheet 'Samples'), CATDS: 9.0452620049035204E-2",2.11 µM
same,potency estimated from few doses,"PRKD3; compound concentrations: 100 nM and 1000 nM (sheet 'Samples'), CATDS: 9.3266966311560201E-2",1.88 µM
same,potency estimated from few doses,RIPK2; CATDS: 0.125372096454309,0.727 µM
same,potency estimated from few doses,"TGFBR1; compound concentrations: 100 nM and 1000 nM (sheet 'Samples'), CATDS: 0.486387422395817",0.016 µM
same,potency estimated from few doses,TGFBR2,1.2 µM
Cc1cc(Nc2nc(-c3cccc(C)n3)nc3ccccc23)ccn1 [GW872411X],potency estimated from few doses,ACVR1B; [1],0.471 µM
same,potency estimated from few doses,CSNK1D; [1],1.53 µM
same,potency estimated from few doses,CSNK1E,1.7 µM
same,potency estimated from few doses,ILK,1.61 µM
same,potency estimated from few doses,MAP2K1,2.13 µM
same,potency estimated from few doses,MAP2K2,1.69 µM
same,potency estimated from few doses,PIK3CA; [1],0.247 µM
same,potency estimated from few doses,PIK3CD,0.155 µM
same,potency estimated from few doses,PRKD2; [1],0.00412 µM
same,potency estimated from few doses,PRKD3; [1],0.00625 µM
same,potency estimated from few doses,PSMC3,1.81 µM
same,potency estimated from few doses,TGFBR1; [1],0.182 µM
COc1ccc(-c2ccc3c(NC(=O)C4CC4)n[nH]c3n2)cc1 [SB-711237],potency estimated from few doses,"ACVR1B; compound concentrations: 100 nM and 1000 nM (sheet 'Samples'), CATDS: 0.16866039240373501",1.18 µM
same,potency estimated from few doses,ADCK3,1.59 µM
same,potency estimated from few doses,AKT2,2.26 µM
same,potency estimated from few doses,"PIK3CA; compound concentrations: 100 nM and 1000 nM (sheet 'Samples'), CATDS: 0.46102021867548298",0.21 µM
same,potency estimated from few doses,PIM2,1.45 µM
same,potency estimated from few doses,PRKAG2,1.79 µM
COc1cc(-c2cncc(-c3cnn(C4CCNCC4)c3)c2)cc(OC)c1OC [K05908],potency estimated from few doses,"ACVR1B; compound concentrations: 100 nM and 1000 nM (sheet 'Samples'), CATDS: 0.127263158539664",0.0931 µM
same,potency estimated from few doses,ACVR1,0.00197 µM
same,potency estimated from few doses,"ACVR2B; compound concentrations: 100 nM and 1000 nM (sheet 'Samples'), CATDS: 7.0258773018851195E-2",1.36 µM
same,potency estimated from few doses,ADRBK1,1.11 µM
same,potency estimated from few doses,BMPR1A,0.0423 µM
same,potency estimated from few doses,BMPR1B,0.065 µM
same,potency estimated from few doses,RIPK2; CATDS: 0.16221198549174301,0.049 µM
same,potency estimated from few doses,"TGFBR1; compound concentrations: 100 nM and 1000 nM (sheet 'Samples'), CATDS: 0.103891234408396",0.181 µM
same,potency estimated from few doses,ZAK,2.41 µM
